Results filed as inconclusive are left out. Where a call stands in place of a potency, no number is given. Active and inactive are the calls of the source. Calls come from the whole dose curve; as a rule, active = well fitted activation curve with a large enough effect in the repeat runs; inconclusive = weak or mixed curves; inactive = flat fitted curve, though single readings scatter.
assay: A CellTox Green Cytotoxicity Assay to monitor cytotoxicity in HEK293 cells - 8 hour (AID 1224884); settings: CellTox Green fluorescence; series mostly up to 76.8 µM; note: nearly all actives have a fitted effect of over 35% in size
Description: National Center for Advancing Translational Sciences [NCATS]
NIH Chemical Genomics Center [NCGC]
U.S. Environmental Protection Agency [EPA]
National Institutes of Environmental Health Sciences [NIEHS]
National Toxicology Program [NTP]
Cell-based models are critical for drug discovery. Determining the natural cytotoxic effects resulting from test compounds is an essential research activity. A CellTox Green Cytotoxicity Assay to monitor cytotoxicity in real time of continues cell culture during 40 hours of the compound treatment was used to screen Tox21 10K library compounds in Hek293 cells. CellTox Green Cytotoxicity Assay is a nonlytic, homogeneous, biofluorescent method to measure cytotoxicity in cell culture after experimental manipulation. The assay system uses a proprietary asymmetric cyanine dye that is excluded from viable cells but preferentially stains the dead cell's DNA. […] Viable cells produce no appreciable increases in fluorescence. Therefore, the fluorescence signal produced by the binding interaction with dead cell DNA is proportional to cytotoxicity.
The mixture of Hek293 cell suspension and reagents were dispensed at 600cells/6 ul/well in 1536-well tissue culture treated black solid bottom plates using a Multidrop dispenser. After the assay plates were incubated at a 37 C/5% CO2 incubator for 5 hours, 23 nL of compounds dissolved in DMSO, positive and negative controls was transferred to the assay plate by a pintool work station. The plates were incubated at 37 C for 40 hours. The fluorescence intensity were measured at 0h, 8h, 16h, 24h, 32h and 40h time points using ViewLux plate reader during compound treatment.

SMILES | Potency
CCN(CC)C(=O)[C@@H]1C=C2c3cccc4[nH]cc(c34)C[C@H]2N(C)C1 | inactive
Cc1ncc(CNC(=O)N(CCCl)N=O)c(N)n1 | inactive
CC(C)CP(=S)(S)CC(C)C | inactive
CS(=O)(=O)c1cc(C(F)(F)F)ccc1C(=O)c1cnoc1C1CC1 | inactive
Cc1coc2c1CCC(C)C2 (stereo not given) | inactive
O=CNC(N1CCN(C(NC=O)C(Cl)(Cl)Cl)CC1)C(Cl)(Cl)Cl (stereo not given) | inactive
ClC(Cl)(Cl)C(Cl)(Cl)Cl | inactive
COc1cc(OC)nc(Oc2cccc(Oc3nc(OC)cc(OC)n3)c2C(=O)O)n1 | inactive
CC(CC(C#N)(c1ccccc1)c1ccccc1)N(C)C (stereo not given) | inactive
CC1(C(=O)Nc2ccc(O)c(Cl)c2Cl)CCCCC1 | inactive
CCOP(=S)(OCC)Oc1ncn(-c2ccccc2)n1 | inactive
OC(c1ccc(F)cc1)(c1cncnc1)c1ccccc1Cl (stereo not given) | inactive
CC1=C(C(=O)Nc2ccccc2)S(=O)(=O)CCO1 | inactive
O=[N+]([O-])c1ccc(CBr)cc1 | inactive
NC1=NC(=O)C(c2ccccc2)O1 (stereo not given) | inactive
CCC#N | inactive
ClC(Cl)C(Cl)Cl | inactive
CCCSC(=O)Cl | inactive
OC(Cn1cncn1)(c1ccc(F)cc1)c1ccccc1F (stereo not given) | inactive
O=S(=O)(O)C(F)(F)C(F)(F)C(F)(F)C(F)(F)C(F)(F)C(F)(F)F | inactive

SMILES | Potency
CC1(C)COP(Oc2ccccc2)OC1 | inactive
ClC(Cl)Br | inactive
CCCCc1c(C)nc(NCC)[nH]c1=O | inactive
COP(=S)(OC)Oc1c(Cl)cc(C)cc1Cl | inactive
Fc1ccc(C2(Cn3cncn3)OC2c2ccccc2Cl)cc1 (stereo not given) | inactive
CC(COc1ccc(Oc2ccccc2)cc1)Oc1ccccn1 (stereo not given) | inactive
CCOP(=S)(OCC)SCSc1ccc(Cl)cc1 | inactive
C[N+](=O)[O-] | inactive
CCOP(=S)(Oc1cnc(C(C)(C)C)nc1)OC(C)C (stereo not given) | inactive
CC(C=O)Cc1ccc2c(c1)OCO2 (stereo not given) | inactive
c1ccc(N2CCNCC2)cc1 | inactive
COCC(=O)N(c1c(C)cccc1C)N1CCOC1=O | inactive
CNC(=O)Oc1cccc(C(C)C)c1 | inactive
ClCCCN1CCN(c2cccc(Cl)c2)CC1 | inactive
CCCCP(CCCC)CCCC | inactive
CCOP(=S)(OCC)SCSP(=S)(OCC)OCC | inactive
COC(=O)C(c1ccccc1)C1CCCCN1 (stereo not given) | inactive
CCNc1nc(NC(C)C)nc(OC)n1 | inactive
CCOC(=O)/C=C(C)/C=C/C[C@@H](C)CCCC(C)C | inactive
C=C(C)[C@@H]1CC=C(C=O)CC1 | inactive
